# Results filed as inconclusive are left out. Activity calls are given as the source filed them. Rule for the calls: active = hit-call score of the fitted dose curve at least 0.9, where 1 is the maximum; inconclusive = response in the unintended direction; inactive = score below 0.9.
# Experiments:
# [1] = target: rat Adrenergic Receptor, Alpha 2 (Adra2), Non-selective Binding, Adra2a (gene 25083) (UniProt P22909); experiment: NVS_GPCR_rAdra2_NonSelective: NovaScreen (NVS) G Protein-Coupled Receptor Assay for rat Adrenergic Receptor, Alpha 2 (Adra2), Non-selective Binding (AID 2283299)
# Chain of rat Adrenergic Receptor, Alpha 2 (Adra2), Non-selective Binding, Adra2a (gene 25083) (P22909 whole entry, looked up): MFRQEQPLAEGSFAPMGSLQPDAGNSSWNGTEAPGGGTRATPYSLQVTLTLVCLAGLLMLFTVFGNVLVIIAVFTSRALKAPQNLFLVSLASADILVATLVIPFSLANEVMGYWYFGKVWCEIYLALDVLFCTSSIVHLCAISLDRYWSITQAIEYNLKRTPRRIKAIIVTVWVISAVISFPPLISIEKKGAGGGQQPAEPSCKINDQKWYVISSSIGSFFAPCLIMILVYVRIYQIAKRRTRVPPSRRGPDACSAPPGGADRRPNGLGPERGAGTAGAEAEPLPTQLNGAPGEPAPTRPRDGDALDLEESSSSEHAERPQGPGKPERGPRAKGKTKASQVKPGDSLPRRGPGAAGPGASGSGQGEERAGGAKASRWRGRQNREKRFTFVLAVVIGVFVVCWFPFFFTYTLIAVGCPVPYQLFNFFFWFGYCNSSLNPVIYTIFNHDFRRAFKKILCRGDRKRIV
# How it was run: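 Filter-based scintillation counting of radioligand binding to rat cortical membrane receptors, measured 1.25 hours post-dosing; loss of signal versus DMSO indicates displacement. Initial single-concentration duplicate at 25 uM, then concentration series.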
# [2] = target: mouse Cholecystokinin, CCK2 Receptor (CCKB), Cckbr (gene 12426) (UniProt P56481); experiment: NVS_GPCR_mCKKBCentral: NovaScreen (NVS) G Protein-Coupled Receptor Assay for mouse Cholecystokinin, CCK2 Receptor (CCKB) (AID 2283293)
# Chain of mouse Cholecystokinin, CCK2 Receptor (CCKB), Cckbr (gene 12426) (P56481 whole entry, looked up): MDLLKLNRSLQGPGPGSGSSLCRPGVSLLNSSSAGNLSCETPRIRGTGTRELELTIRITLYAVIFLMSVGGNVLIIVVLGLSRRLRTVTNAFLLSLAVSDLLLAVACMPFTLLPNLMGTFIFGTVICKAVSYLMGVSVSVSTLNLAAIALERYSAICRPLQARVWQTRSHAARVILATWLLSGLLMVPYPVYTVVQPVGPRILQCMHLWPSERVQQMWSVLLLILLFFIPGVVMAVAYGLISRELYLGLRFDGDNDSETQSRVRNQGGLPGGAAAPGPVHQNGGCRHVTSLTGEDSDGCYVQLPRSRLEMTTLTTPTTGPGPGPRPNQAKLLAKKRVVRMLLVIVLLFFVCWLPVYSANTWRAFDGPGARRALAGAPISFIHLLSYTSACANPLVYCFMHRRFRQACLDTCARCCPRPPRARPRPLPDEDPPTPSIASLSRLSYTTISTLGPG
# How it was run: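 Mouse forebrain membrane preparation incubated 2 h with chemical and radioligand; bound radioactivity counted after filtration. Single-concentration duplicate screen at 25 uM, then concentration series to 50 uM max for hits, DMSO as baseline.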
# [3] = target: human Thromboxane A2 Receptor (TXA2), TBXA2R (gene 6915) (UniProt P21731); experiment: NVS_GPCR_hTXA2: NovaScreen (NVS) G Protein-Coupled Receptor Assay for human Thromboxane A2 Receptor (TXA2) (AID 2283282);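 note: actives reduce bound radioligand signal relative to DMSO baseline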
# Chain of human Thromboxane A2 Receptor (TXA2), TBXA2R (gene 6915) (P21731 whole entry, looked up): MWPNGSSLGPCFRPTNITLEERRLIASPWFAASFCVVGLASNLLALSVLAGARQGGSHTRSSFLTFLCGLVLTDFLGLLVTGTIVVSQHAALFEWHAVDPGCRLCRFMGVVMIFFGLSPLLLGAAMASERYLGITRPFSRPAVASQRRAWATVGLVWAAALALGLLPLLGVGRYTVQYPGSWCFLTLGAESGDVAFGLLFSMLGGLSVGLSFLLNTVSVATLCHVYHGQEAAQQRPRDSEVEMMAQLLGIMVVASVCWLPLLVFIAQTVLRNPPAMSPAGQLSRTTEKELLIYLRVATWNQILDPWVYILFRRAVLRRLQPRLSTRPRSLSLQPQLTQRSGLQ
# How it was run: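 Cell-free radioligand binding with human platelet-derived receptor; 1 h after dosing, filter-based scintillation counting, loss of signal vs DMSO. Primary screen in duplicate at 25 uM.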
# [4] = target: mouse Cholecystokinin, CCK1 Receptor (CCKA), Cckar (gene 12425) (UniProt O08786); experiment: NVS_GPCR_mCCKAPeripheral: NovaScreen (NVS) G Protein-Coupled Receptor Assay for mouse Cholecystokinin, CCK1 Receptor (CCKA) (AID 2283285)
# Chain of mouse Cholecystokinin, CCK1 Receptor (CCKA), Cckar (gene 12425) (O08786 whole entry, looked up): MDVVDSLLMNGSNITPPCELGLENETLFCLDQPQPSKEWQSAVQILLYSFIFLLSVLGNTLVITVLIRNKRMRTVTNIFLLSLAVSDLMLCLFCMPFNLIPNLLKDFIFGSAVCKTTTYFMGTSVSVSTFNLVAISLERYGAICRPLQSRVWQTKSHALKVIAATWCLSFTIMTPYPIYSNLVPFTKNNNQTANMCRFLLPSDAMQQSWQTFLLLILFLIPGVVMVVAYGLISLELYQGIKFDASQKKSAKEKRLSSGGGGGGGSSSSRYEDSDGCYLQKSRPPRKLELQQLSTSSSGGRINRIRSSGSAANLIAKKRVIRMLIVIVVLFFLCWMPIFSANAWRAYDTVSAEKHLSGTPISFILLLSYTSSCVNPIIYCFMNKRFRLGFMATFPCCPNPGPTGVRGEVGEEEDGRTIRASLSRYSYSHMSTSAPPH
# How it was run: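 Chemicals were first screened in duplicate at 25 uM, with those meeting threshold (e.g., 30% inhibition) retested in singleton concentration series to 50 uM maximum. Binding of radioligand to mouse pancreatic membranes was read after 2 h by filtration and scintillation counting.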
# [5] = target: human Neonicotinoid receptor (NNR), CHRNA2 (gene 1135) (UniProt Q15822); experiment: NVS_LGIC_hNNR_NBungSens: NovaScreen (NVS) Ligand-Gated Ion Channel Assay for human Neonicotinoid receptor (NNR) (AID 2283313)
# Chain of human Neonicotinoid receptor (NNR), CHRNA2 (gene 1135) (Q15822 whole entry, looked up): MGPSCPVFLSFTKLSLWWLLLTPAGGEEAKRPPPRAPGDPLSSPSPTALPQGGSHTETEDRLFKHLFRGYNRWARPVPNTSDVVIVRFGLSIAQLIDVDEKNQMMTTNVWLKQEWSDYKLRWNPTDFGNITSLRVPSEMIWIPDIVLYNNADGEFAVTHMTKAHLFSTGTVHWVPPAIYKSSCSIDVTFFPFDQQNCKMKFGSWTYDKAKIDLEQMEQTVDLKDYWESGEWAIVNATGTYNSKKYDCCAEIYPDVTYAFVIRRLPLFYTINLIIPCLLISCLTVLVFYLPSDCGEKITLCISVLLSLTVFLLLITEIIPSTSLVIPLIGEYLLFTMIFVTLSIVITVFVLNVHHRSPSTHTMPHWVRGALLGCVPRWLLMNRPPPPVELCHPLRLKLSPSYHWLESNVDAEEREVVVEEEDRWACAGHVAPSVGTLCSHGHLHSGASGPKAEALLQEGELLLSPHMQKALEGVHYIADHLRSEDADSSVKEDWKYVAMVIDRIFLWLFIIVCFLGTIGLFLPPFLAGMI
# How it was run: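 Compounds first screened in duplicate at 25 uM, then actives re-tested in single-replicate dose series up to 50 uM. Binding measured as displacement of specific radioligand from neuroblastoma membrane receptors after 2 h, scintillation read on filters.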
# [6] = target: human Constitutive Androstane Receptor (CAR), NR1I3 (gene 9970) (UniProt Q14994); experiment: NVS_NR_hCAR_Agonist: NovaScreen (NVS) Nuclear Receptor Binding Assay for human Constitutive Androstane Receptor Agonism (CAR) (AID 2283328)
# Chain of human Constitutive Androstane Receptor (CAR), NR1I3 (gene 9970) (Q14994 whole entry, looked up): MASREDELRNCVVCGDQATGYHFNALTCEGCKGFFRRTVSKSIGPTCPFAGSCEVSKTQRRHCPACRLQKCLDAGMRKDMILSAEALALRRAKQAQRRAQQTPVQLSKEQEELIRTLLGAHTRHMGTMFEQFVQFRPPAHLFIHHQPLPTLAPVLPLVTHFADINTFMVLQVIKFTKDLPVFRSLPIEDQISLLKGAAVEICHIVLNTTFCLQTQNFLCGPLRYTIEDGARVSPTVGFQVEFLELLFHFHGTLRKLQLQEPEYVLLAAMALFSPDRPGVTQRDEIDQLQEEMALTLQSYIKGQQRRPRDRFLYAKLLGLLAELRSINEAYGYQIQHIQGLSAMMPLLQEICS
# How it was run: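 Actives from a 25 uM duplicate screen were retested in singleton concentration series to 50 uM max. Biochemical TR-FRET assay on extracted CAR protein measured 1 h post-dose, with signal increase over DMSO control.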
# [7] = tested on: 5-hydroxytryptamine receptor 2C (pig); experiment: NVS_GPCR_p5HT2C: NovaScreen (NVS) G Protein-Coupled Receptor Assay for pig Serotonin, 5-Hydroxytryptamine Receptor 2C (5HT2C) (AID 2283288)
# How it was run: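 Radioligand displacement on membranes from pig choroid plexus, detected by filter scintillation counting after 1 h. Tested first at a single 25 uM in duplicate, then in concentration-response for actives; DMSO served as baseline.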
# [8] = target: rat Gamma-Aminobutyric Acid Type A Receptor, Non-Selective (GABAR-NonSelective), Gabra1 (gene 29705) (UniProt P62813); experiment: NVS_LGIC_rGABAR_NonSelective: NovaScreen (NVS) Ligand-Gated Ion Channel Assay for rat Gamma-Aminobutyric Acid Type A Receptor, Non-Selective (GABAR-NonSelective) (AID 2283326)
# Chain of rat Gamma-Aminobutyric Acid Type A Receptor, Non-Selective (GABAR-NonSelective), Gabra1 (gene 29705) (P62813 whole entry, looked up): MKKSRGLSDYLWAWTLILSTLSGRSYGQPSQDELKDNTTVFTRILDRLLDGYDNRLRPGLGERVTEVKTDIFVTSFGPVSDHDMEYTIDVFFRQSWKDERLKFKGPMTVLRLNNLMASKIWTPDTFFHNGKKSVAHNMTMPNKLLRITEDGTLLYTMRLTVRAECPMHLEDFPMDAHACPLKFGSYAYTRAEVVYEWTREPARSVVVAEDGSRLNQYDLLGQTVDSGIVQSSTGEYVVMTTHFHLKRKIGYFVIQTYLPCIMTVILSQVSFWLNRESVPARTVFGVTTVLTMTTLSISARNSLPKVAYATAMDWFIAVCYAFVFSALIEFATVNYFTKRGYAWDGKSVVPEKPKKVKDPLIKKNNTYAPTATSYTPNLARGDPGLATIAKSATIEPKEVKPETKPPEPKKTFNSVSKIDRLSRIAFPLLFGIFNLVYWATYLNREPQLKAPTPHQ
# How it was run: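 Compounds were first screened in duplicate at 25 uM, with actives run as singleton concentration series (max 50 uM). Binding of a radioligand to rat whole-brain GABA-A preparation was measured by filtration and scintillation counting after 1 h, DMSO baseline.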
# [9] = target: human Purinergic Receptor P2Y, P2RY1 (gene 5028) (UniProt P47900); experiment: NVS_GPCR_hPY2: NovaScreen (NVS) G Protein-Coupled Receptor Assay for human Purinergic Receptor P2Y (AID 2283281)
# Chain of human Purinergic Receptor P2Y, P2RY1 (gene 5028) (P47900 whole entry, looked up): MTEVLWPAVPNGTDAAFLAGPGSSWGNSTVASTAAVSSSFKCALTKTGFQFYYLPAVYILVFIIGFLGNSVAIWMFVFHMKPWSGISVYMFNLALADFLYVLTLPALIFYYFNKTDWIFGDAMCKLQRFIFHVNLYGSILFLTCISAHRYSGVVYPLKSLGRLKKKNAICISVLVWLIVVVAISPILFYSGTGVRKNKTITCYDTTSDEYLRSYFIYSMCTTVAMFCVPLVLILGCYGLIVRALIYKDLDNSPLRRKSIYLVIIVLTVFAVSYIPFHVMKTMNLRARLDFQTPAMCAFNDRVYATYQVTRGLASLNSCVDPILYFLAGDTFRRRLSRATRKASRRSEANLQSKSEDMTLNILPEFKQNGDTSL
# How it was run: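 Filtration scintillation readout of radioligand displacement on U937 extract, measured 1 h post-dosing. Single 25 uM duplicate screen, then singleton concentration series to 50 uM for chemicals passing threshold; DMSO as baseline.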
# [10] = target: human Orphanin, Opioid Related Nociceptin Receptor 1 (ORL1), OPRL1 (gene 4987) (UniProt P41146); experiment: NVS_GPCR_hORL1: NovaScreen (NVS) G Protein-Coupled Receptor Assay for human Orphanin, Opioid Related Nociceptin Receptor 1 (ORL1) (AID 2283283)
# Chain of human Orphanin, Opioid Related Nociceptin Receptor 1 (ORL1), OPRL1 (gene 4987) (P41146 whole entry, looked up): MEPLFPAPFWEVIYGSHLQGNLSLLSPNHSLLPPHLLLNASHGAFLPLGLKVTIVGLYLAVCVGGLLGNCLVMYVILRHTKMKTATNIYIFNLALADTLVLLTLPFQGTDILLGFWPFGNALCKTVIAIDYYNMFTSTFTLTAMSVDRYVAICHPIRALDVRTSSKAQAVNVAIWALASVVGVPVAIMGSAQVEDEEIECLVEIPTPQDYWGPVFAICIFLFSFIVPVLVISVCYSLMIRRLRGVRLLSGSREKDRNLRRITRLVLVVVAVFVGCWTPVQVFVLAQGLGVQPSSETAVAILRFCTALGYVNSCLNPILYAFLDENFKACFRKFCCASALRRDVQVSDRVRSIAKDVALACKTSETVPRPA
# How it was run: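 Cell-free binding using HEK293-derived receptor protein: radioligand displacement measured by filter scintillation 1 hour after dosing. Primary testing at 25 uM in duplicate, followed by singleton concentration series up to 50 uM; DMSO served as negative control.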
# [11] = target: human Opioid Receptor Mu (Opiate Mu), OPRM1 (gene 4988) (UniProt P35372); experiment: NVS_GPCR_hOpiate_mu: NovaScreen (NVS) G Protein-Coupled Receptor Assay for human Opioid Receptor Mu (Opiate Mu) (AID 2283290);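 note: hits lower bound tracer signal versus DMSO meaning displacement of the ligand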
# Chain of human Opioid Receptor Mu (Opiate Mu), OPRM1 (gene 4988) (P35372 whole entry, looked up): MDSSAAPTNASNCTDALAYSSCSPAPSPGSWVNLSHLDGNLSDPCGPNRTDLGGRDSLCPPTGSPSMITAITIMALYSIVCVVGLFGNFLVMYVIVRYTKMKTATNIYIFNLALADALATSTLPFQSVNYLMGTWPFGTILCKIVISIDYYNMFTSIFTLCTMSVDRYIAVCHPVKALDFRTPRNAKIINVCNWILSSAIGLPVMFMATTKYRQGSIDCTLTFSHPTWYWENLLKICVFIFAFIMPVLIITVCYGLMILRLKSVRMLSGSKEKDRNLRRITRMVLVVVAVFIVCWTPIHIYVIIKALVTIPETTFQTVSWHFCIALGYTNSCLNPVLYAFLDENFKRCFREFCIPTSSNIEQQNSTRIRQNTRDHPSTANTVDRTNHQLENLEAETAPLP
# How it was run: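 Radioligand displacement binding on membranes from CHO cells expressing the receptor, 2.5 h after dosing, filter-based scintillation counting; loss of signal vs DMSO baseline. Screened in duplicate at 25 uM, actives then run in concentration series.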
# [12] = target: Sodium channel protein type 1 subunit alpha (Rattus norvegicus) (UniProt P04774); experiment: NVS_IC_rNaCh_site2: NovaScreen (NVS) Ion Channel Assay for rat Sodium Channel, Site 2 (NaCh) (AID 2283322);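 note: hit means loss of radioligand binding signal relative to DMSO so AC50 marks displacement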
# How it was run: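 Initial duplicate single-point testing at 25 uM, followed by concentration-response runs for actives. Binding of radioligand to rat forebrain membranes quantified after 1 h via filter-based radiodetection.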
# [13] = NVS_IC_rCaDHPRCh_L: NovaScreen (NVS) Ion Channel Assay for rat Calcium Channel, Type L, Dihydropyridine Site (CaDHPRCh_L) (AID 2283320)
# How it was run: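 Rat cortex membrane preparation; dihydropyridine-site radioligand displacement read 1 h post-dose by filtration and scintillation. Primary single-point screen 25 uM in duplicate, then concentration series to 50 uM maximum; DMSO as negative control.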
smiles,measurement,setting,value
CCC(C)(C#N)N=NC(C)(C#N)CC (stereo not given),outcome,[1],inactive
Oc1c(Cl)cc(Cl)cc1Cl,outcome,[2],inactive
O=C(N[C@H]1CN2CCC1CC2)c1ccc2c(c1)OCCO2,outcome,[3],inactive
same,outcome,[4],inactive
same,AC50,[5],12.1 µM (active)
same,outcome,[6],inactive
Oc1cc(Cl)c(Cl)cc1Cl,AC50,[7],10.2 µM (active)
same,outcome,[8],inactive
COC(=O)Nc1cccc(OC(=O)Nc2cccc(C)c2)c1,AC50,[7],25 µM (active)
O=C(O)COc1cc(Cl)c(Cl)cc1Cl,outcome,[3],inactive
Cc1cc(Cl)ccc1OC(C)C(=O)O (stereo not given),outcome,[9],inactive
N#CCCC(Br)(C#N)CBr (stereo not given),AC50,[3],0.594 µM (active)
same,AC50,[10],4.83 µM (active)
same,AC50,[11],20.6 µM (active)
CCCCCCCCCCBr,outcome,[12],inactive
OC(Cc1ccccc1Cl)(Cn1cncn1)C1(Cl)CC1 (stereo not given),AC50,[12],6.73 µM (active)
O=S(=O)(C(Cl)(Cl)Cl)C(Cl)(Cl)Cl,AC50,[11],7.84 µM (active)
COc1ccccc1N,AC50,[1],25 µM (active)
Clc1cccc(Cl)c1,outcome,[13],inactive
Oc1cccc(-c2ccccc2)c1,outcome,[3],inactive
